Data published in the supplement of paper PMC9262897, “Low-cost anti-mycobacterial drug discovery using engineered E. coli” (Nature Communications, 2022).
Structures can show the parent of a compound that is named as a salt. ± gives the standard deviation of the averaged measurements.

Test system: E. coli TESEC Alr+ wild-type control
Test: growth (OD600 after 10 h); higher = more growth (less inhibition)
Details: compound 0.1 mM; raw OD600 reference: median of DMSO wells 0.241, cell-free background 0.041
Description: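 TESEC Mtb Alr E. coli, or the Alr+ wild-type control, in 384-well plates with Prestwick library compounds at 0.1 mM and 1% DMSO, across arabinose induction levels of 1E3 to 1E7 nM. Growth is read as OD600 after 10 h at 37 °C in triplicate biological replicates.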

Compound | growth
CCCCN(CCCC)CCC(O)c1cc2c(Cl)cc(Cl)cc2c2cc(C(F)(F)F)ccc12 (centres undefined) [Halofantrine hydrochloride] | 0.24 ± 0.011
CO[C@@H]1[C@@H](O[C@@H]2O[C@H](C)[C@@H](O[C@H]3C[C@@](C)(O)[C@@H](OC(=O)CC(C)C)[C@H](C)O3)[C@H](N(C)C)[C@H]2O)[C@@H](CC=O)C[C@@H](C)[C@@H](O)/C=C/C=C/C[C@@H](C)OC(=O)C[C@H]1OC(C)=O [Josamycin] | 0.04167 ± 0.00025
Cc1ccccc1C(OCCN(C)C)c1ccccc1 (centres undefined) [Orphenadrine hydrochloride] | 0.208 ± 0.013
O=C(NCC1CCCCN1)c1cc(OCC(F)(F)F)ccc1OCC(F)(F)F (centres undefined) [Flecainide acetate] | 0.2202 ± 0.00045
C[C@]12CC[C@@H]3c4ccc(O)cc4C[C@@H](CCCCCCCCC[S+]([O-])CCCC(F)(F)C(F)(F)F)[C@H]3[C@@H]1CC[C@@H]2O (some centres undefined) [Fulvestrant] | 0.265 ± 0.015
CN1CCN(CC(=O)N2c3ccccc3C(=O)Nc3cccnc32)CC1 [Pirenzepine dihydrochloride] | 0.242 ± 0.0032
CCCCC(=O)N(Cc1ccc(-c2ccccc2-c2nnn[nH]2)cc1)[C@H](C(=O)O)C(C)C [Valsartan] | 0.249 ± 0.013
CCOc1ccccc1OCC1CNCCO1 (centres undefined) [Viloxazine hydrochloride] | 0.236 ± 0.0043
Cc1nc2n(c(=O)c1CCN1CCC(c3noc4cc(F)ccc34)CC1)CCCC2 [Risperidone] | 0.237 ± 0.0077
C=C1C(=O)O[C@H]2[C@H]1CC/C(C)=C/CC[C@@]1(C)O[C@@H]21 [Parthenolide] | 0.157 ± 0.0041
CC(C(O)c1ccc(O)cc1)N1CCC(Cc2ccccc2)CC1 (centres undefined) [Ifenprodil tartrate] | 0.195 ± 0.018
O=C(c1ccc(F)cc1)C1CCN(CCn2c(=O)[nH]c3ccccc3c2=O)CC1 [Ketanserin tartrate hydrate] | 0.183 ± 0.0037
COc1cc2nc(N(C)CCCNC(=O)C3CCCO3)nc(N)c2cc1OC (centres undefined) [Alfuzosin hydrochloride] | 0.215 ± 0.0062
CN(C)C(=O)C(CCN1CCC(O)(c2ccc(Cl)cc2)CC1)(c1ccccc1)c1ccccc1 [Loperamide hydrochloride] | 0.0426 ± 0.00061
CNCCC=C1c2ccccc2C=Cc2ccccc21 [Norcyclobenzaprine] | 0.182 ± 0.016
O=S(=O)(O)c1cc(O)ccc1O [Ethamsylate] | 0.252 ± 0.0066
N[C@@H]1CONC1=O [D-cycloserine] | 0.246 ± 0.0051
Clc1ccc(CO/N=C(\Cn2ccnc2)c2ccc(Cl)cc2Cl)c(Cl)c1 [Oxiconazole Nitrate] | 0.0527 ± 0.0022
COc1cc(NS(=O)(=O)c2ccc(N)cc2)ncn1 [Sulfamonomethoxine] | 0.222 ± 0.0061
C[C@@H]1NC(=O)NC1=O [Methylhydantoin-5-(L)] | 0.236 ± 0.0048

Compound | growth
Cn1c(=O)c2c(ncn2CC(=O)O)n(C)c1=O [Acefylline] | 0.248 ± 0.0081
CCC(=O)O[C@]1(C(=O)SCF)[C@H](C)C[C@H]2[C@@H]3C[C@H](F)C4=CC(=O)C=C[C@]4(C)[C@@]3(F)[C@@H](O)C[C@@]21C [Fluticasone propionate] | 0.233 ± 0.0036
Cn1c(=O)c2c(ncn2CCO)n(C)c1=O [Etofylline] | 0.254 ± 0.003
CCOC(=O)[C@H](CCc1ccccc1)N[C@@H](C)C(=O)N1CCC[C@H]1C(=O)O [Enalapril maleate] | 0.247 ± 0.014
CCC[C@@H]1C[C@@H](C(=O)N[C@@H]([C@H]2O[C@H](SC)[C@H](O)[C@@H](O)[C@H]2O)[C@@H](C)O)N(C)C1 [Lincomycin hydrochloride] | 0.0958 ± 0.0084
CC(C)(C)NC[C@H](O)COc1nsnc1N1CCOCC1 [Timolol maleate salt] | 0.2306 ± 0.00072
CC(C)NCC(O)COc1ccc(COCCOC(C)C)cc1 (centres undefined) [Bisoprolol fumarate] | 0.227 ± 0.01
c1ccc2c(CC3=NCCN3)cccc2c1 [Naphazoline hydrochloride] | 0.231 ± 0.0088
CC(=O)OCC(=O)[C@@]1(O)CC[C@H]2[C@@H]3CCC4=CC(=O)CC[C@]4(C)[C@@]3(F)[C@@H](O)C[C@@]21C [Fludrocortisone acetate] | 0.188 ± 0.0026
O=P(O)(O)C(O)(Cn1ccnc1)P(=O)(O)O [Zoledronic acid hydrate] | 0.241 ± 0.0059
Cc1c(N(C)C)c(=O)n(-c2ccccc2)n1C [Amidopyrine] | 0.242 ± 0.0096
C=C1/C(=C\C=C2/CCC[C@]3(C)[C@@H]([C@H](C)/C=C/[C@@H](O)C4CC4)CC[C@@H]23)C[C@@H](O)C[C@@H]1O [Calcipotriene] | 0.0539 ± 0.0078
NS(=O)(=O)c1cc2c(cc1Cl)N=CNS2(=O)=O [Chlorothiazide] | 0.254 ± 0.0047
CN(C)CCc1c[nH]c2ccc(Cn3cncn3)cc12 [Rizatriptan benzoate] | 0.24 ± 0.0036
Nc1ncn(C2OC(CO)C(O)C2O)c(=O)n1 (centres undefined) [Azacytidine-5] | 0.093 ± 0.0029
CC(=O)N[C@@H](CC(=O)N[C@@H](CCC(=O)O)C(=O)O)C(=O)O [Spaglumic acid] | 0.237 ± 0.0082
Cc1c(NC(=O)c2cccnc2)c(=O)n(-c2ccccc2)n1C [Nifenazone] | 0.251 ± 0.0067
Cc1ccnc2c1NC(=O)c1cccnc1N2C1CC1 [Nevirapine] | 0.233 ± 0.0085
CC(C)NCC(O)COc1ccc(CCOCC2CC2)cc1 (centres undefined) [Betaxolol hydrochloride] | 0.222 ± 0.0081
